# Screening results (PubChem BioAssay)
# The list is not random: actives were taken first. Their share in the collection is about 19%.
# VP16 counter: counter-screen for ROR gamma inhibitors: Gal4-VP16 reporter; Drosophila S2 Gal4-VP16 UAS-luciferase, luminescence, 20 h; Potency, µM (series often up to 53.6 µM), without a hit: top-dose activity, negative = inhibition, hits mostly inhibitors; actives 3.5% (n = 310,000);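 also: Gal4-VP16 expression switched on by copper sulfate through the metallothionein promoter; nearly all actives have a fitted effect of over 50% in size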
# TDP1 inh: TDP1 (human) enzyme inhibition; Q9NUW8; recombinant TDP1, AlphaScreen DNA substrate cleavage; Potency, µM (highest dose often 130 µM), inactives show top-dose activity change, negative = inhibition, most hits filed as inhibitors; actives 0.28% (n = 350,000); AID 485290; also: nearly all actives have a fitted effect of over 40% in size
#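 Steps: enzyme plus compound, 15 min RT; add biotin/phosphotyrosine-FITC oligonucleotide (15 nM final), react 5 min; add donor/acceptor beads (10 ug/ml final), 10 min; read AlphaScreen. Tdp1 at 1 nM final.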
# RORgamma inh: blocks mouse ROR gamma transcriptional activity. P51450. Drosophila S2 Gal4-RORgamma UAS-luciferase reporter, 20 h. Potency, µM (highest dose often 53.6 µM), for the others: at the highest dose activity change, negative = inhibition, actives largely listed as inhibitors. actives 5.4% (n = 310,000). AID 2551; also: nearly all actives have a fitted effect of over 60% in size
# Target sequence (P51450 whole entry, looked up, the tested form may be a part): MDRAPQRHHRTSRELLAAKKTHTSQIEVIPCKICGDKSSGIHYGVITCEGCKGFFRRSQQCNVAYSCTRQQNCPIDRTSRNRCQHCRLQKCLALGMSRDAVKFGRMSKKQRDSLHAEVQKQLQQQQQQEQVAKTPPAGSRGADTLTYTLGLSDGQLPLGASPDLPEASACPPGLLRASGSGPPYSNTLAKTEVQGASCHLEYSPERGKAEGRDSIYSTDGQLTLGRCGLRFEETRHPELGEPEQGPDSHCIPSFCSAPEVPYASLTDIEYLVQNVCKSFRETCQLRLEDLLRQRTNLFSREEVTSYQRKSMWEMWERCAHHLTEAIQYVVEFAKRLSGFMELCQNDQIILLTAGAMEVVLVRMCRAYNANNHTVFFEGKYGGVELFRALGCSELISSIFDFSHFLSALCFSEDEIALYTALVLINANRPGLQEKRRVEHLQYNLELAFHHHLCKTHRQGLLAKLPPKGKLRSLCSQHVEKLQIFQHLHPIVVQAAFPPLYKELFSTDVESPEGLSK
#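 Schneider cells (Drosophila), stable Gal4 DBD–ROR gamma + UAS-luc; 1 hr cmpd preincubation; Cu2+ induction 700 uM final; 20 hr ambient; luminescence.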
# TDP1 cell CPT: DT40-hTDP1 cell growth loss with CPT | chicken DT40 Tdp1-/-;hTDP1 cells + 20 nM CPT, ATP luminescence, 48 h | Potency, µM (titrated, usually from 46.2 µM), for the others: top-dose activity change, negative = growth inhibition, hits mostly inhibitors | actives 12% (n = 420,000) | AID 686979; also: nearly all actives have a fitted effect of over 55% in size
#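 Chicken DT40 Tdp1-/- cells stably complemented with human TDP1 were seeded at 400 cells/well in medium containing 20 nM camptothecin, exposed to pin-transferred compounds, and grown at 37 °C for at least 48 hr. Viability was read as ATP luminescence.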
# DT40 TDP1 no CPT: qHTS for Inhibitors of human tyrosyl-DNA phosphodiesterase 1 (TDP1): qHTS in cells in absence of CPT. DT40 Tdp1-/- hTDP1 cells, no CPT, ATP luminescence, 48 h. Potency, µM (top dose mostly 46.2 µM), for inactives: top-dose activity change, negative = growth inhibition, hits mostly inhibitors. actives 15% (n = 420,000). AID 686978, 2013; also: nearly all actives have a fitted effect of over 55% in size
#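 Stably hTDP1-transfected Tdp1-null chicken DT40 cells were treated with library compounds minus camptothecin and grown for at least 48 hr at 37 °C, after which cellular ATP was quantified by luminescence.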
# Numbers without * were called inactive; ? = inconclusive; · = not tested or not shown; ! = not confirmed by another sample; [ ] = another dose, or the depositor's remark. Calls follow the shape of the dose curve; as a rule, active = well fitted curve in the direction sought with a large enough effect; inconclusive = small, poorly fitted or top-dose-only effect, or another doubt; inactive = no such curve, though single readings can be large; an effect the other way counts as inactive or inconclusive. % is scaled to controls: 0 for no effect and ±100 for the full control effect; potency is read from the fitted curve at half-maximal effect.
SMILES,VP16 counter,TDP1 inh,RORgamma inh,TDP1 cell CPT,DT40 TDP1 no CPT
NCCCn1c(C(=O)c2cc(Cl)c(N)c(Cl)c2)c2ccc([N+](=O)[O-])cc2[n+]1[O-],·,7.1%,·,0.651µM*,0.517µM*
C/C=C/c1ccc(OCC(=O)N2CCc3cc(OC)c(OC)cc3C2)c(OC)c1,4.7%,8.2%,4.9%,?,23.1µM*
O=C(NCC1CCCO1)C(=Cc1cccc([N+](=O)[O-])c1)C(=O)NCC1CCCO1 (stereo not given),-1.1%,3.2%,?,?,23.1µM*
Cc1ccc(-c2noc(-c3nnn(-c4ccc(Br)cc4F)c3C)n2)cc1,·,-2.6%,·,?,-27.7%
CN1OC[C@@H]2CN(C(=O)CCc3ccccc3)[C@H](c3cccc(-c4ccccc4)c3)C[C@@H]21,·,·,·,25.9µM*,?
COc1ccccc1-n1cc(-c2ccc(C)cc2)[nH]c1=S,7.08µM*,·,2.82µM*,3.66µM*,4.11µM*
CS(=O)(=O)c1ccc2nc(NC3(C(F)(F)F)N=C4SCCN4C3=O)sc2c1 (stereo not given),-4.8%,6.5%,4.7%,?,-8.8%
Cc1ccsc1C(=O)N/N=C/C=C/c1ccccc1[N+](=O)[O-],5.62µM*,7.8%,5.62µM*,20.6µM*,?
Cn1c(=O)c2c(nc(CN3CCc4ccccc4C3)n2CC(=O)c2ccccc2)n(C)c1=O,·,·,·,18.4µM*,25.9µM*
N#Cc1nc(COc2ccc(Cl)cc2)oc1N1CCN(Cc2ccccc2)CC1,0.5%,6.8%,?,?,?
COc1cc([N+](=O)[O-])ccc1NC(=O)NNC(=O)C(C)Oc1ccc(F)cc1F (stereo not given),4.5%,2.0%,32.4%,?,?
COc1ccc(/C=N/Nc2snc(SC)c2C#N)cc1OC,5.0%,9.6%,33.2%,16.4µM*,?
CC(C)(C)[C@@H]1C=C(C(=O)N2CCN(Cc3ccccc3)CC2)O[C@H](OCc2ccc(CO)cc2)C1,1.1%,5.1%,-1.0%,13µM*,?
C[C@]12CC[C@@H]3c4ccc(OC(=O)c5ccccc5)cc4CC[C@H]3[C@@H]1CC[C@@H]2O,-12.9%,2.7%,-2.0%,14.6µM*!,13µM*!
CC(C)Cn1cc(NC(=O)N2CCN(c3ccc(F)cc3)CC2)c2ccccc2c1=O,·,6.3%,·,14.6µM*,18.4µM*
CCC(=O)N1CCc2cc(Br)cc(S(=O)(=O)NCc3ccccc3OC)c21,7.2%,-4.7%,-16.1%,-9.0%,-26.3%
COc1cccc2nc3cc(C)c(C)cc3nc12,?,0.0%,10µM*,13µM*,18.4µM*
CCOC(=O)c1cc(N2CCCCC2)nc2ccccc12,·,·,·,23.1µM*,?
NC(=O)Cn1c(=O)n(CCCCCC(=O)NCc2ccc(F)cc2)c(=O)c2sccc21,·,0.9%,·,5.2%,-0.9%
CNC[C@@H](Cc1ccccc1)NC[C@@H](CC1CCCCC1)NCCCc1ccccc1,?,·,?,8.2µM*,9.2µM*
Cc1ccc(NS(=O)(=O)c2ccccc2[N+](=O)[O-])cc1C,-2.9%,0.0%,-26.0%,?,5.8%
Nc1ncnc2c1ncn2[C@@H]1O[C@H](CNCc2ccc(OCC(=O)Nc3ccccn3)cc2)[C@@H](O)[C@H]1O,·,0.0%,·,?,-22.3%
COc1ccc(CCNc2oc(/C=C/c3cc(OC)c(OC)c(OC)c3)nc2C#N)cc1OC,·,0.0%,·,13µM*,11.6µM*
Cc1ccc(-c2cc(NC(=O)c3ccccc3[N+](=O)[O-])n[nH]2)cc1,4.3%,·,?,?,20.6µM*
CCn1c(-c2cc(Cl)ccc2OC)n[nH]c1=S,?,1.8%,6.31µM*,-5.2%,-1.8%
SMILES,VP16 counter,TDP1 inh,RORgamma inh,TDP1 cell CPT,DT40 TDP1 no CPT
CC1CC(C)CN(C(=O)CCNS(=O)(=O)c2ccc3c(c2)CCC(=O)N3)C1 (stereo not given),-14.1%,-5.3%,-20.1%,-10.0%,-1.8%
CCOc1nc(N=C(N)N)nc2c(C)cccc12,-3.0%,-2.5%,-1.2%,16.4µM*,23.1µM*
Cc1cc(C)n2nc3nc(N4CCCCC4)nc(-c4ccco4)c3c2n1,-13.3%,-4.1%,-1.0%,14.6µM*,20.6µM*
COc1cc(C(=O)Oc2ccccc2/C=N/NC(=O)c2ccc(C)c(Cl)c2)cc(OC)c1OC,?,-1.4%,5.01µM*,1.16µM*,0.92µM*
O=C(CCc1ccc(S(=O)(=O)N2CCOCC2)cc1)NCCCN1CCCC1=O,7.3%,3.1%,2.4%,-4.5%,-4.4%
O=S(=O)(Cc1cc(-c2ccccc2Cl)no1)c1ccccc1,-3.8%,-1.2%,-3.9%,-25.3%,-15.5%
CCCCNC(=O)C1CCCN(S(=O)(=O)CCC)C1 (stereo not given),·,0.0%,·,-19.4%,2.7%
CC(=O)OCC(=O)C1(O)CCC2C3CCC4=CC(=O)CCC4(C)C3(F)C(O)CC21C (stereo not given),·,·,·,-5.5%,-21.2%
Cc1cccc(NC(=O)C2(c3ccccc3)CCOCC2)c1,3.4%,·,3.5%,3.6%,-1.8%
COc1ccc(OC)c(NC(=O)CN2C(=O)C3(OCCCO3)c3ccccc32)c1,-0.5%,4.4%,5.2%,-14.0%,-10.8%
COC(=O)/C(=C/c1c[nH]c2ccccc12)NC(C)=O,-1.7%,-1.9%,7.7%,0.6%,7.2%
Cn1nccc1C(=O)NC(=S)Nc1cc(Cl)cc(Cl)c1,12.6µM*,·,2.51µM*,1.1%,-23.6%
CCc1nnc(NC(=O)CCC(=O)N2CCN(S(=O)(=O)c3ccc(OC)cc3)CC2)s1,-9.1%,0.4%,0.7%,-9.6%,15.9%
COc1ccc(N(Cc2ccccc2)C(=O)c2ccccc2[N+](=O)[O-])cc1,-0.1%,1.6%,3.8%,?,9.2µM*
O=C1c2[nH]nc(-c3ccccc3O)c2C(c2ccc(F)cc2)N1Cc1ccco1 (stereo not given),-5.3%,12.6%,33.7%,18.4µM*,16.4µM*
COc1ccc(N2CCN(C(=O)CCC(=O)N3CCOc4ccc(Cl)cc43)CC2)cc1,2.5%,·,?,?,?
CC(C)Oc1ccc(C(=O)N2CC(=O)Nc3ccc(F)cc3C2c2ccc(F)cc2)cc1 (stereo not given),·,8.8%,·,?,?
COc1ccc(-n2ccnc2SCC(=O)Nc2ccc3c(c2)OCO3)cc1,·,5.5%,·,?,-24.2%
Cn1nnnc1SCC(=O)Nc1ccc(Cl)cc1Cl,2.3%,-2.0%,-3.3%,·,·
